The panel holds about 83,000 compounds, 20% with a hit somewhere; the sample as a whole holds those more often.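 Values shown are percent growth following 48 h exposure of cells in 96-well plates to a single concentration of compound; below 10 was considered active.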 Unmarked numbers belong to inactive results. Calls of active or inactive are those of the source.
The compounds below were run on HCT-116 colon (assay: NCI-60 one-dose screen, 48 h (100 = growth as untreated, 0 = no growth, -100 = all killed)). Settings: 10 µM unless noted.

Q: Which growth does the source give for `CN1C(=O)C2(SCC(C(=O)NCC(=O)OC(C)(C)C)N2C(=O)C2CCCCC2)c2ccccc21` (stereo not drawn) here?
A: 96.3%

Q: How did the growth turn out when `COc1cc([C@@H]2c3cc4c(cc3C(OC3O[C@@H]5COC(C)O[C@H]5[C@H](O)[C@H]3O)C3COC(=O)[C@@H]32)OCO4)cc(OC)c1O` (stereo partly drawn) was run?
A: 41.7%

Q: For `O=[N+]([O-])c1cccc(C2c3ccccc3Oc3ccccc32)c1`, which growth is on record?
A: 68.3%

Q: For `O=c1cc(Cl)[nH]c(=O)[nH]1`, which growth is on record?
A: 101%

Q: `C=CCOc1ccc(/C(Cl)=N/N=C(\Cl)c2cc(OC)c(OC)c(OC)c2)cc1` was tested. Which growth did it give?
A: 70.2%

Q: With `CN(C)c1ccc(/C=c2\s/c(=C\C(=O)C(C)(C)C)[nH]c2=O)cc1` as the compound, how does the growth read?
A: 91.2%

Q: `Cc1ccn2cc(Cc3cc(=O)oc4c3ccc3ccccc34)c(=O)nc2c1` was tested. Which growth did it give?
A: 101%

Q: How did the growth turn out when `Clc1ccc(CN2COc3c(ccc4cccnc34)C2)cc1Cl` was run?
A: -39.1% (active)

Q: For `COc1ccccc1N1CCN(CC(O)COc2c(Br)c(Br)c(Br)c3c2OC(C)(C)C3)CC1` (stereo not drawn), which growth is on record?
A: 27.4%

Q: How did the growth turn out when `CCN(CC)CCNC(=O)c1c(C)[nH]c(/C=C2\C(=O)Nc3cc(NC(=O)NC(=O)c4ccc(OC)cc4F)ccc32)c1C` was run?
A: 64.7%

Q: `O=C(CSc1nnc(-c2ccc(Cl)cc2)o1)Nc1ccc(C(=O)/C=C/c2ccccc2)cc1` was tested. Which growth did it give?
A: 65.7%

Q: `Cn1c2ccccc2c2ssc(=S)c21` was tested. Which growth did it give?
A: 101%

Q: With `CN(CCNCc1ccccn1)CCNCc1ccccn1` as the compound, how does the growth read?
A: -25.2% (active)

Q: `Cc1ccc2c(C3C(C#N)=C(N)Oc4cc5ccccc5cc43)cc(=O)oc2c1` (stereo not drawn) was tested. Which growth did it give?
A: 15.9%

Q: `CNCCCOc1c(Br)cc(CCNC(=O)/C(Cc2ccc(OC)c(Br)c2)=N/O)cc1Br` was tested. Which growth did it give?
A: 19.8%

Q: `COC(OC)C1(c2ccccc2)NC(=O)NC1=O` (stereo not drawn) was tested. Which growth did it give?
A: 99.4%

Q: With `CC(C)(C)OC(=O)NCc1cccc(N=C=S)c1` as the compound, how does the growth read?
A: 56.2%

Q: How did the growth turn out when `Cc1cc(-c2ccccc2)nc2ccccc12` was run?
A: 99.7%

Q: For `O=C(Cn1c2ccccc2c2ccncc21)N/N=C\c1ccc2ccccc2c1`, which growth is on record?
A: -41.7% (active)

Q: For `CC[C@H]1[C@@H]2C=C[C@@H]3[C@H]4C/C=C\C(=O)NCCC[C@@H]5NC(=O)/C(=C(O)/C=C/[C@@H]4C[C@@H]3[C@H]2C[C@H]1C)C5=O`, which growth is on record?
A: -11.8% (active)

Q: `COc1ccc(/C=C/C(=O)c2ccc(Oc3ncnc4ccccc34)cc2)cc1OC` was tested. Which growth did it give?
A: -42.6% (active)

Q: For `Cc1cc(N2CCOCC2)nc(N(CCNc2ccnc3cc(Cl)ccc23)Cc2ccco2)n1`, which growth is on record?
A: 14.5%

Q: `CC(C)(c1ccc(OCC(O)CNCc2ccco2)cc1)c1ccc(OCC(O)CNCc2ccco2)cc1` (stereo not drawn) was tested. Which growth did it give?
A: 60.2%

Q: With `CCC1CN2C(=N1)c1ccccc1-c1cc(Cl)ccc12` (stereo not drawn) as the compound, how does the growth read?
A: 1.68% (active)

Q: With `O=C(Nc1cccc(-n2ccc3c(NC(=O)c4ccccc4)nccc32)c1)c1cccc(C(F)(F)F)c1` as the compound, how does the growth read?
A: 1.3% (active)

Q: How did the growth turn out when `CCOc1ccc(-n2c(-c3cc(OC)c(OC)c(OC)c3)nnc2-c2ccc(OC)cc2N)cc1` was run?
A: 63.7%

Q: For `O=C(COc1ccc(Cl)cc1)N1CCN(Cc2ccc3c(c2)OCO3)CC1`, which growth is on record?
A: 102%

Q: `C=C1C(=O)O[C@H]2[C@H]1CC/C(COC(=O)c1cccc3ccccc13)=C\CC[C@@]1(C)O[C@@H]21` was tested. Which growth did it give?
A: -93.8% (active)

Q: Which growth does the source give for `O=C(NNC(=O)c1ccc([N+](=O)[O-])cc1)c1ccc([N+](=O)[O-])cc1` here?
A: 84.6%

Q: How did the growth turn out when `COc1ccc(-n2c(-c3ccc(NC(=O)CCCl)cc3)nnc2-c2cc(OC)c(OC)c(OC)c2)cc1` was run?
A: 35.7%

Q: Which growth does the source give for `N#Cc1c(N)nc2c(c1N)C(c1ccc(Cl)cc1)C1=C(CCCC1=O)N2c1sc2c(c1C#N)CCCC2` (stereo not drawn) here?
A: 70.8%

Q: With `CS(=O)(=O)Nc1cccc(-c2ccc3ncnc(Nc4cncc(Cl)c4)c3c2)c1` as the compound, how does the growth read?
A: 30.4%

Q: For `COc1cc(C(=O)NNC(=O)c2ccccc2O)cc(OC)c1OC`, which growth is on record?
A: 101%

Q: `C=C1C(=O)O[C@H]2[C@H]1CC/C(COC(=O)c1cc(OC)c(OC)c(OC)c1)=C\CC[C@@]1(C)O[C@@H]21` was tested. Which growth did it give?
A: -84.8% (active)

Q: For `CC(C)(CCN=C(N)Nc1ccccn1)c1ccc(C(F)(F)F)cc1`, which growth is on record?
A: -45% (active)

Q: `O=C(Nc1ccc(-n2cc(-c3ccncc3)c(-c3ccc(O)c(Cl)c3)n2)cc1)c1cc(Cl)cc(Cl)c1` was tested. Which growth did it give?
A: 17.6%

Q: Which growth does the source give for `CCOc1ccccc1C(=O)N1CCN(c2cc(Cl)cc(Cl)c2)CC1` here?
A: -6.57% (active)

Q: `COc1ccc(/C=N/C2=NNC(C)(c3ccccc3O)N2C(Cc2c[nH]c3ccccc23)C(=O)O)cc1` (stereo not drawn) was tested. Which growth did it give?
A: 10.8%

Q: `O=C(NCCNc1nccc(-c2c(-c3cccc(O)c3)nc3sccn23)n1)c1ccccc1O` was tested. Which growth did it give?
A: 25.9%

The compounds below were run on HCC-2998 colon in the same assay as above. Settings: 10 µM unless noted.

Q: Which growth does the source give for `CN1C(=O)C2(SCC(C(=O)NCC(=O)OC(C)(C)C)N2C(=O)C2CCCCC2)c2ccccc21` (stereo not drawn) here?
A: 106%

Q: `COc1cc([C@@H]2c3cc4c(cc3C(OC3O[C@@H]5COC(C)O[C@H]5[C@H](O)[C@H]3O)C3COC(=O)[C@@H]32)OCO4)cc(OC)c1O` (stereo partly drawn) was tested. Which growth did it give?
A: 38.7%

Q: `O=[N+]([O-])c1cccc(C2c3ccccc3Oc3ccccc32)c1` was tested. Which growth did it give?
A: 91.1%

Q: Which growth does the source give for `O=c1cc(Cl)[nH]c(=O)[nH]1` here?
A: 93.5%

Q: `C=CCOc1ccc(/C(Cl)=N/N=C(\Cl)c2cc(OC)c(OC)c(OC)c2)cc1` was tested. Which growth did it give?
A: 75.6%

Q: `CN(C)c1ccc(/C=c2\s/c(=C\C(=O)C(C)(C)C)[nH]c2=O)cc1` was tested. Which growth did it give?
A: 107%

Q: For `Cc1ccn2cc(Cc3cc(=O)oc4c3ccc3ccccc34)c(=O)nc2c1`, which growth is on record?
A: 100%

Q: Which growth does the source give for `Clc1ccc(CN2COc3c(ccc4cccnc34)C2)cc1Cl` here?
A: -25.4% (active)

Q: `COc1ccccc1N1CCN(CC(O)COc2c(Br)c(Br)c(Br)c3c2OC(C)(C)C3)CC1` (stereo not drawn) was tested. Which growth did it give?
A: 39.9%

Q: Which growth does the source give for `CCN(CC)CCNC(=O)c1c(C)[nH]c(/C=C2\C(=O)Nc3cc(NC(=O)NC(=O)c4ccc(OC)cc4F)ccc32)c1C` here?
A: 100%

Q: How did the growth turn out when `O=C(CSc1nnc(-c2ccc(Cl)cc2)o1)Nc1ccc(C(=O)/C=C/c2ccccc2)cc1` was run?
A: 106%

Q: How did the growth turn out when `Cn1c2ccccc2c2ssc(=S)c21` was run?
A: 101%

Q: With `CN(CCNCc1ccccn1)CCNCc1ccccn1` as the compound, how does the growth read?
A: -46.8% (active)

Q: How did the growth turn out when `Cc1ccc2c(C3C(C#N)=C(N)Oc4cc5ccccc5cc43)cc(=O)oc2c1` (stereo not drawn) was run?
A: 58.9%

Q: `CNCCCOc1c(Br)cc(CCNC(=O)/C(Cc2ccc(OC)c(Br)c2)=N/O)cc1Br` was tested. Which growth did it give?
A: 46%

Q: Which growth does the source give for `COC(OC)C1(c2ccccc2)NC(=O)NC1=O` (stereo not drawn) here?
A: 101%

Q: With `CC(C)(C)OC(=O)NCc1cccc(N=C=S)c1` as the compound, how does the growth read?
A: 57%

Q: Which growth does the source give for `Cc1cc(-c2ccccc2)nc2ccccc12` here?
A: 106%

Q: `O=C(Cn1c2ccccc2c2ccncc21)N/N=C\c1ccc2ccccc2c1` was tested. Which growth did it give?
A: 74.5%

Q: Which growth does the source give for `CC[C@H]1[C@@H]2C=C[C@@H]3[C@H]4C/C=C\C(=O)NCCC[C@@H]5NC(=O)/C(=C(O)/C=C/[C@@H]4C[C@@H]3[C@H]2C[C@H]1C)C5=O` here?
A: 52.8%

Q: With `COc1ccc(/C=C/C(=O)c2ccc(Oc3ncnc4ccccc34)cc2)cc1OC` as the compound, how does the growth read?
A: 29.1%

Q: `Cc1cc(N2CCOCC2)nc(N(CCNc2ccnc3cc(Cl)ccc23)Cc2ccco2)n1` was tested. Which growth did it give?
A: 62.9%

Q: Which growth does the source give for `CC(C)(c1ccc(OCC(O)CNCc2ccco2)cc1)c1ccc(OCC(O)CNCc2ccco2)cc1` (stereo not drawn) here?
A: 46.6%

Q: With `CCC1CN2C(=N1)c1ccccc1-c1cc(Cl)ccc12` (stereo not drawn) as the compound, how does the growth read?
A: 28.5%

Q: With `O=C(Nc1cccc(-n2ccc3c(NC(=O)c4ccccc4)nccc32)c1)c1cccc(C(F)(F)F)c1` as the compound, how does the growth read?
A: 31.8%

Q: With `CCOc1ccc(-n2c(-c3cc(OC)c(OC)c(OC)c3)nnc2-c2ccc(OC)cc2N)cc1` as the compound, how does the growth read?
A: 82.4%

Q: How did the growth turn out when `O=C(COc1ccc(Cl)cc1)N1CCN(Cc2ccc3c(c2)OCO3)CC1` was run?
A: 99.9%

Q: How did the growth turn out when `C=C1C(=O)O[C@H]2[C@H]1CC/C(COC(=O)c1cccc3ccccc13)=C\CC[C@@]1(C)O[C@@H]21` was run?
A: 62.7%

Q: With `O=C(NNC(=O)c1ccc([N+](=O)[O-])cc1)c1ccc([N+](=O)[O-])cc1` as the compound, how does the growth read?
A: 104%

Q: `COc1ccc(-n2c(-c3ccc(NC(=O)CCCl)cc3)nnc2-c2cc(OC)c(OC)c(OC)c2)cc1` was tested. Which growth did it give?
A: 43.2%

Q: How did the growth turn out when `N#Cc1c(N)nc2c(c1N)C(c1ccc(Cl)cc1)C1=C(CCCC1=O)N2c1sc2c(c1C#N)CCCC2` (stereo not drawn) was run?
A: 90.3%

Q: `CS(=O)(=O)Nc1cccc(-c2ccc3ncnc(Nc4cncc(Cl)c4)c3c2)c1` was tested. Which growth did it give?
A: 39.2%

Q: Which growth does the source give for `COc1cc(C(=O)NNC(=O)c2ccccc2O)cc(OC)c1OC` here?
A: 97.1%

Q: `C=C1C(=O)O[C@H]2[C@H]1CC/C(COC(=O)c1cc(OC)c(OC)c(OC)c1)=C\CC[C@@]1(C)O[C@@H]21` was tested. Which growth did it give?
A: 41.2%

Q: Which growth does the source give for `CC(C)(CCN=C(N)Nc1ccccn1)c1ccc(C(F)(F)F)cc1` here?
A: -25.1% (active)

Q: How did the growth turn out when `O=C(Nc1ccc(-n2cc(-c3ccncc3)c(-c3ccc(O)c(Cl)c3)n2)cc1)c1cc(Cl)cc(Cl)c1` was run?
A: 39.3%

Q: With `CCOc1ccccc1C(=O)N1CCN(c2cc(Cl)cc(Cl)c2)CC1` as the compound, how does the growth read?
A: 16.4%

Q: `COc1ccc(/C=N/C2=NNC(C)(c3ccccc3O)N2C(Cc2c[nH]c3ccccc23)C(=O)O)cc1` (stereo not drawn) was tested. Which growth did it give?
A: 47.7%

Q: Which growth does the source give for `O=C(NCCNc1nccc(-c2c(-c3cccc(O)c3)nc3sccn23)n1)c1ccccc1O` here?
A: 81%
